# Data taken from publication PMC5700166.
# Columns and labels:
# [1] = molecular target: T1, GST-Nv-NF-kB (Ser allele) (Nematostella vectensis, UniProt A7UNT2 2-411); assay: protein-binding microarray (PBM); PBM: ~300 nM protein, 6 mM HEPES pH 7.8, 80 mM KCl, 0.5 mM EDTA, 0.5 mM EGTA, 6% glycerol, 35 ng/ul poly-dIdC, 1% milk, 1 h, room temperature; Ap Aiptasia and Nv Nematostella (sea anemones) / Co Capsaspora / Aq Amphimedon (sponge) / Dm Drosophila / Hu human; RHD is the Rel homology domain; high values mean tight binding; details: dsDNA, one strand shown
# T1 sequence: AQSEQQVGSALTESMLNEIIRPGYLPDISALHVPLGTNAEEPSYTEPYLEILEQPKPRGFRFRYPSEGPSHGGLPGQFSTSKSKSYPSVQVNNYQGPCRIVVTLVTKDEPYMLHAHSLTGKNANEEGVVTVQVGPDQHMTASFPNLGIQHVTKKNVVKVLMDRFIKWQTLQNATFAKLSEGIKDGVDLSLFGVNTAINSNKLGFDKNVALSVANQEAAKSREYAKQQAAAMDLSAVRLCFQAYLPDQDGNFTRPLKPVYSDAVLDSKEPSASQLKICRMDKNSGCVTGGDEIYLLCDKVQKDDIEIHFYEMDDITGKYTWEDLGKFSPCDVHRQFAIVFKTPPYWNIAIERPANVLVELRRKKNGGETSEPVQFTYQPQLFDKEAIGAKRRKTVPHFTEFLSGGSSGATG
# GST-Hu-p50 = GST-Hu-p50 (Homo sapiens, UniProt P19838 7-356); assay: as above; details: dsDNA, one strand shown
# Chain of GST-Hu-p50 (P19838 7-356): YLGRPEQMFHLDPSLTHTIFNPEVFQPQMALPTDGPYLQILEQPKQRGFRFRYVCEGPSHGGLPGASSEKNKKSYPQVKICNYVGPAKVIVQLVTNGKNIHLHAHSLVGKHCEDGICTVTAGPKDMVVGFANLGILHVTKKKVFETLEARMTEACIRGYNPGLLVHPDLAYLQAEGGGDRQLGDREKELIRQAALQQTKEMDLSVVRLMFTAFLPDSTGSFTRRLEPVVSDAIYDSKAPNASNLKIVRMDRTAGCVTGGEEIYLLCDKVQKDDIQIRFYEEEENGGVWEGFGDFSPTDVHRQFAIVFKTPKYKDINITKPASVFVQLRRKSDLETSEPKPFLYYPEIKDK
Sequence,binding signal [1],binding signal (GST-Hu-p50)
CCGATTAACATCAAAAAAATTTCTGATGTTAATCGGGTCTTGATTCGCTTGACGCTGCTG,1.35 z-score,1.66 z-score
CCGATTAACATCAGGGAAACCACTGATGTTAATCGGGTCTTGATTCGCTTGACGCTGCTG,4.02 z-score,3.94 z-score
CCGATTAACATCAGAAATGGGAATGATGTTAATCGGGTCTTGATTCGCTTGACGCTGCTG,1.7 z-score,1.72 z-score
CCGATTAACATCAAAACAGTCCCTGATGTTAATCGGGTCTTGATTCGCTTGACGCTGCTG,4.68 z-score,4.68 z-score
CCGATTAACATCAATCGGGAAATTGATGTTAATCGGGTCTTGATTCGCTTGACGCTGCTG,3.66 z-score,2.28 z-score
CCGATTAACATCACCTCCGTATCTGATGTTAATCGGGTCTTGATTCGCTTGACGCTGCTG,1.11 z-score,1.28 z-score
CCGATTAACATCACTACTTTCCCTGATGTTAATCGGGTCTTGATTCGCTTGACGCTGCTG,5.24 z-score,3.06 z-score
CCGATTAACATCAGGAGAACCCCTGATGTTAATCGGGTCTTGATTCGCTTGACGCTGCTG,1.24 z-score,3.68 z-score
CCGATTAACATCACTGGGATTTCTGATGTTAATCGGGTCTTGATTCGCTTGACGCTGCTG,1.8 z-score,2.5 z-score
CCGATTAACATCAGATTTCTCCCTGATGTTAATCGGGTCTTGATTCGCTTGACGCTGCTG,3.47 z-score,1.72 z-score
CCGATTAACATCAGGTATTCCCATGATGTTAATCGGGTCTTGATTCGCTTGACGCTGCTG,2.85 z-score,1.73 z-score
CCGATTAACATCACACATTTCCCTGATGTTAATCGGGTCTTGATTCGCTTGACGCTGCTG,4.87 z-score,3.2 z-score
